Measurements reported in PubChem BioAssay AID743144 (Broad Institute, 2013).
Potency and affinity values are given separately. Results filed as inconclusive are left out. The source made the active and inactive calls. How the calls were made is not given here.

assay: cytotoxicity in COV362 ovarian cancer cells, dose response, cytotoxicity control for PAX8 inhibitor project, cell-based, plate reader, dry powder, SA12 (AID 743144); conditions: series mostly up to 35 µM; activity change, negative = cytotoxicity: at the top concentration

Structure (SMILES) | activity change, negative = cytotoxicity
COc1cccc(-c2ccc([C@H]3[C@@H](CO)N(C(=O)Cc4ccccc4)[C@H]3C#N)cc2)c1 | -1.15% (inactive)
Cc1ccc(S(=O)(=O)Nc2ccc3c(c2)C(=O)N([C@H](C)CO)C[C@@H](C)[C@H](CN(C)Cc2ccc(C(F)(F)F)cc2)OCCCC[C@H](C)O3)cc1 | 1.4% (inactive)
C[C@@H]1CN([C@H](C)CO)C(=O)CCCn2nncc2CO[C@H]1CN(C)Cc1ccc(Oc2ccccc2)cc1 | 2.48% (inactive)
C[C@H](CO)N1C[C@H](C)[C@H](CN(C)C(=O)Nc2ccc(-c3cccs3)cc2)OCc2cnnn2CCCC1=O | 19.4% (inactive)
O=C(Nc1ccc(OCC(F)(F)C(F)F)c(C(F)(F)F)c1)c1ccccc1O | -10.1% [at 50 µM] (inactive)
CCN(CC(=O)Nc1c(F)cccc1F)C(=O)c1cc(S(=O)(=O)N(C)C)ccc1N1CCCC1 | -10.6% [at 50 µM] (inactive)
COc1cccc(C#Cc2ccc([C@H]3[C@@H](CO)N(C(=O)c4ccccn4)[C@H]3C#N)cc2)c1 | -41.4% (inactive)
O=C(CCS(=O)(=O)c1ccccc1)Nc1nc2ccc(F)cc2s1 | -15.5% [at 50 µM] (inactive)
C[C@H](CO)N1C[C@H](C)[C@@H](CN(C)S(=O)(=O)c2ccc(-c3ccccc3)cc2)OCc2cn(nn2)CCCC1=O | 8.14% (inactive)
C[C@H](CO)N1C[C@H](C)[C@@H](CN(C)Cc2ccc(-c3ccccc3)cc2)Oc2ccc(NC(=O)C3CC3)cc2CC1=O | 25.9% (inactive)
N#C[C@H]1N[C@H](CO)[C@@H]1c1ccc(C#Cc2ccccc2F)cc1 | 11.2% (inactive)
C[C@H](CO)N1C[C@H](C)[C@@H](CN(C)Cc2ccc(C(F)(F)F)cc2)Oc2ccc(NS(=O)(=O)c3ccc(Cl)cc3)cc2CC1=O | 3.8% [at 16 µM] (inactive)
COc1ccccc1C#Cc1ccc([C@H]2[C@@H](CO)N(C(=O)C3CCCC3)[C@H]2C#N)cc1 | -0.208% (inactive)
CCCC#Cc1ccc([C@@H]2[C@@H](C#N)N(S(=O)(=O)c3cccc(F)c3)[C@H]2CO)cc1 | -1.4% (inactive)
COc1ccc(S(=O)(=O)Nc2ccc3c(c2)CC(=O)N([C@@H](C)CO)C[C@H](C)[C@@H](CN(C)Cc2ccc(C(F)(F)F)cc2)O3)cc1 | -11.9% (inactive)
CC(=O)N1CCOc2ccc(S(=O)(=O)N3CCN(c4cccc(C(F)(F)F)c4)CC3)cc21 | -15.3% [at 50 µM] (inactive)
C[C@@H]1CN([C@H](C)CO)C(=O)CCCn2cc(nn2)CO[C@H]1CN(C)C(=O)Nc1ccc(-c2cccs2)cc1 | -10% (inactive)
COc1cccc(C#Cc2ccc([C@@H]3[C@@H](C#N)N(C(=O)C4CCCCC4)[C@@H]3CO)cc2)c1 | 4.28% (inactive)
COc1ccc(S(=O)(=O)N2CCCCN3[C@H](CO)[C@H](c4ccc(C#CC(C)C)cc4)[C@H]3C2)cc1 | 19.2% [at 16 µM] (inactive)
C[C@H](CO)N1C[C@H](C)[C@@H](CN(C)Cc2ccc(C(F)(F)F)cc2)OCCCC[C@H](C)Oc2ccc(NS(=O)(=O)c3ccc(F)cc3)cc2C1=O | -16.1% (inactive)
C[C@H]1CN([C@@H](C)CO)C(=O)Cc2cc(NC(=O)NC3CCCCC3)ccc2O[C@@H]1CN(C)Cc1ccc(-c2ccccc2)cc1 | 21.3% (inactive)
